Measurements: PubChem BioAssay (NCATS)
Results filed as inconclusive are left out. Calls of active or inactive are those of the source. Unless noted, the call rests on the fitted dose curve.

Tested on: not listed separately
Assay: qHTS for Inhibitors of Plasmodium falciparum (CP250) proliferation (AID 504320; active means well fitted inhibition curve with a large enough effect;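 further: plate controls were DMSO vehicle for no effect and 0.29 µM artemisinin control for full effect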)
Conditions: P. falciparum CP250 in erythrocytes, SYBR Green DNA, 72 h; series mostly up to 6.7 µM; activity change, negative = inhibition: at the top concentration
Summary of the method: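 Parasite growth measured as SYBR Green DNA fluorescence (ex 485, em 535 nm) after overnight lysis following 72 h culture at 37 °C, 0.3% parasitemia, 2.5% hematocrit. Values normalized against DMSO and 0.29 uM artemisinin controls, with plate-stack correction.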

Activity change, negative = inhibition, inactive:
CC(C)CON=C1C[C@@H](O)[C@@H](O)[C@@H]2[C@H]3C(=O)N(Cc4ccc5c(c4)OCO5)C(=O)[C@@H]3CC[C@@H]12 7.54%
CC(CCC(=O)OC[C@H]1O[C@H](C#Cc2ccccc2)C=C[C@H]1Oc1ccc(C)cc1)=NO[C@@H](C)c1cn([C@H](CO)Cc2ccccc2)nn1 -0.353%
COC(=O)C1=C[C@@]2(c3ccc(F)cc3[C@@H](OC)[C@@H]2C)[C@@H]2C=C[C@H]1C2 -7.58%
COCCN1C(=S)NC(c2cccc(F)c2)C(C(=O)OC)=C1C (stereo unspecified) 1.58%
C[C@H](ON=C1[C@H]2CCn3c(=O)n(-c4ccccc4)c(=O)n3[C@@H]2[C@H](O)[C@@H]2O[C@H]12)c1cn([C@H](CO)Cc2ccccc2)nn1 -0.0397%
C=CCN1C(=O)CC[C@@]23C1=NC(C(=O)OC)=C(C(=O)OC)[C@@H]2N(CC#CC)c1ccccc13 4.42%
CC(=O)OC[C@H]1O[C@@H](ON=CC[C@@H]2C=C[C@@H](OC(C)=O)[C@@H](COC(C)=O)O2)[C@@H](OC(C)=O)[C@@H](OC(C)=O)[C@@H]1OC(C)=O 0.841%
C[C@H](NC(=O)N1CCc2nc(-c3ccccc3)c3c(c2C1)CO[C@@H](C)C3)c1ccccc1 2.68%
COc1ccc(C(O)C2=CCCC2=O)cc1 (stereo unspecified) -7.71%
COc1ccc2c(c1)O[C@@H](c1cccc(C(F)(F)F)c1)[C@H](OC(=O)NC1CCCC1)C2=O 2.93%
C[C@@H]1CC[C@H]2C(=O)N3[C@@H](CC[C@@H](C)[C@@H]3c3ccc(Br)cc3)C(=O)N2[C@@H]1c1ccc(Br)cc1 2.51%
COC(=O)C1=C(C)N(Cc2ccccc2)C(=O)NC1c1cccc(F)c1 (stereo unspecified) 7.16%
C=CC[C@@H]1C=C(C(=O)OC)N(C(=O)C(F)(F)F)[C@@H](c2ccccc2Br)[C@@H]1C 0.385%
CCOC(=O)C1=CN(CCC=C(C)C)C(=O)NC1c1ccccc1 (stereo unspecified) -0.0895%
COc1ccc2c(c1)C(=O)[C@H](OC(=O)N[C@H]1CCCc3ccccc31)[C@@H](c1ccc(OC)c(Br)c1)O2 -1.06%
COCC=CC1=CC2=CC(=O)C(C)(OC(=O)c3cnc4ccccc4n3)C(=O)C2=CN1Cc1ccc(OC)cc1 (stereo unspecified) 3.05%
COC(=O)N[C@H](CC(C)=O)c1ccc2c(c1)OCO2 1.2%
COC(=O)N[C@@H](C=Cc1ccccc1)C[N+](=O)[O-] -1.75%
COC(=O)CC=C[C@@H](C)[C@H](NC(=O)OCC(Cl)(Cl)Cl)c1ccc2ccccc2c1 0.867%

Potency, inactive:
C[C@H]1Cc2c(COc3ccccc3)nc3c(c2CO1)CN(S(=O)(=O)c1ccc2c(c1)OCCN2C)CC3
COC(=O)CCCC1=CC2=CC(=O)C(C)(OC(=O)c3cccs3)C(=O)C2=CN1C1CCCC1 (stereo unspecified)
COc1ccc(N2C=C3C(=O)C(C)(OC(=O)C4CCCC4)C(=O)C=C3C=C2c2ccsc2)cc1 (stereo unspecified)
C=CC1=C2C=C(C3CC3)N(c3ccc(OC)cc3)C=C2C(=O)C(C)(OC(=O)c2ccco2)C1=O (stereo unspecified)
COC(=O)CCC(=O)OC1(C)C(=O)C=C2C=C(C3CC3)N(c3ccc(CO)cc3)C=C2C1=O (stereo unspecified)
C[C@H](NC(=O)N1CCc2nc(COc3ccccc3)c3c(c2C1)CO[C@@H](C)C3)c1ccccc1
COC(=O)CCCC1=CC2=C(c3ccccc3)C(=O)C(C)(OC(=O)C3CCCC3)C(=O)C2=CN1c1ccccc1 (stereo unspecified)
COc1ccc(CN2C=C3C(=O)C(C)(OC(=O)C4CCCC4)C(=O)C=C3C=C2c2ccsc2)cc1 (stereo unspecified)

Biological target: Atrial natriuretic peptide receptor 1 (Homo sapiens) (UniProt P16066)
Sequence (P16066 whole entry, looked up): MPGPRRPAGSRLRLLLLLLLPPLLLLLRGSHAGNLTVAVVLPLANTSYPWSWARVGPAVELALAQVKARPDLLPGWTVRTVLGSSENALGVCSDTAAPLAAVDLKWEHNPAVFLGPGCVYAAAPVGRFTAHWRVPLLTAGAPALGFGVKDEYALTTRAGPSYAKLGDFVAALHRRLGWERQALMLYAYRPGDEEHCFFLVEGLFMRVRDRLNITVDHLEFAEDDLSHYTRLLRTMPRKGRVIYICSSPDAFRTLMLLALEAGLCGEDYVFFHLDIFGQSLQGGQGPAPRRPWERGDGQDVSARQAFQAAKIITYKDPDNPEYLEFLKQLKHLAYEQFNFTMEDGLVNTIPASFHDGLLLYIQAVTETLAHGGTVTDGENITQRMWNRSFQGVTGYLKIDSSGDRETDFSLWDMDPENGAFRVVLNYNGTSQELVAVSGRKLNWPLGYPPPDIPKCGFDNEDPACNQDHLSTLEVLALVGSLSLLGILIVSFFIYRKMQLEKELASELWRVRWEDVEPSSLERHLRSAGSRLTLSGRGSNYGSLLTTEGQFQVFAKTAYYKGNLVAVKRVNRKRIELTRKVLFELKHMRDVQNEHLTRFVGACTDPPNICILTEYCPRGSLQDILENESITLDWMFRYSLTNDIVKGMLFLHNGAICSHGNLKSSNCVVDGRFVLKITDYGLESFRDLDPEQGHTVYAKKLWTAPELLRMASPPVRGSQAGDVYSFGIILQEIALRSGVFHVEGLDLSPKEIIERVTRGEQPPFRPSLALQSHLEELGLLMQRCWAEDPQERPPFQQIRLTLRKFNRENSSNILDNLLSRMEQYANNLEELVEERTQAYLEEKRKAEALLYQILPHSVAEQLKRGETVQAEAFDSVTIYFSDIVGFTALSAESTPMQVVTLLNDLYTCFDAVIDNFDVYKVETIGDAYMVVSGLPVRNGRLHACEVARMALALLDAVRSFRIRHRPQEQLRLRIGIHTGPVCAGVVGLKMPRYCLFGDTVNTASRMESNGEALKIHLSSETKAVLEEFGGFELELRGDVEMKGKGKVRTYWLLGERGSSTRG
Assay: Natriuretic polypeptide receptor (hNpr1) antagonism - Pilot CMLD screen (AID 1347052);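 further: HEK293 cells with hNpr1 stimulated by hNppA peptide at 0.1 nM; cGMP level read as GloSensor luciferase luminescence after agonist stimulation; on the % scale 0 is the no-effect control and ±100 the full control effect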
Conditions: HEK293 hNpr1 GloSensor cGMP luminescence, ANP-stimulated; series mostly up to 9.22 µM; activity change, negative = inhibition: at the top concentration

Activity change, negative = inhibition, inactive:
CC(C)CON=C1C[C@@H](O)[C@@H](O)[C@@H]2[C@H]3C(=O)N(Cc4ccc5c(c4)OCO5)C(=O)[C@@H]3CC[C@@H]12 1.36%
C[C@H]1Cc2c(COc3ccccc3)nc3c(c2CO1)CN(S(=O)(=O)c1ccc2c(c1)OCCN2C)CC3 -0.366%
CC(=O)OC[C@H]1O[C@H](C#Cc2ccccc2)C=C[C@H]1O -1.28%
COC(=O)CCCC1=CC2=CC(=O)C(C)(OC(=O)c3cccs3)C(=O)C2=CN1C1CCCC1 (stereo unspecified) 3.37%
CC(CCC(=O)OC[C@H]1O[C@H](C#Cc2ccccc2)C=C[C@H]1Oc1ccc(C)cc1)=NO[C@@H](C)c1cn([C@H](CO)Cc2ccccc2)nn1 1.01%
CCO[C@H](c1cc(OC)cc([N+](=O)[O-])c1OC)[C@H](C)[C@@H](OC)[C@H](C)C=CCC(=O)OC 8.39%
COC(=O)C1=C[C@@]2(c3ccc(F)cc3[C@@H](OC)[C@@H]2C)[C@@H]2C=C[C@H]1C2 6.92%
COc1ccc(N2C=C3C(=O)C(C)(OC(=O)C4CCCC4)C(=O)C=C3C=C2c2ccsc2)cc1 (stereo unspecified) -2.59%
COc1ccc(-c2nc3c(c4c2C[C@H](c2ccccc2)OC4)CN(C(=O)c2cc(I)ccc2F)CC3)c(C)c1 -4.34%
COCCN1C(=S)NC(c2cccc(F)c2)C(C(=O)OC)=C1C (stereo unspecified) 2.91%
COC(=O)CC(Oc1c(C)n(C)c2ccccc2c1=O)c1ccccc1 (stereo unspecified) 1.4%
C[C@H](ON=C1[C@H]2CCn3c(=O)n(-c4ccccc4)c(=O)n3[C@@H]2[C@H](O)[C@@H]2O[C@H]12)c1cn([C@H](CO)Cc2ccccc2)nn1 14.6%
C=CC1=C2C=C(C3CC3)N(c3ccc(OC)cc3)C=C2C(=O)C(C)(OC(=O)c2ccco2)C1=O (stereo unspecified) -1.33%
C=CCN1C(=O)CC[C@@]23C1=NC(C(=O)OC)=C(C(=O)OC)[C@@H]2N(CC#CC)c1ccccc13 -10.8%
CC(=O)OC[C@H]1O[C@@H](ON=CC[C@@H]2C=C[C@@H](OC(C)=O)[C@@H](COC(C)=O)O2)[C@@H](OC(C)=O)[C@@H](OC(C)=O)[C@@H]1OC(C)=O 6.45%
C[C@H](NC(=O)N1CCc2nc(-c3ccccc3)c3c(c2C1)CO[C@@H](C)C3)c1ccccc1 12.2%
C=CCC(C)(NCc1ccccc1)C(=O)OCC (stereo unspecified) -2.51%
COC(=O)CCC(=O)OC1(C)C(=O)C=C2C=C(C3CC3)N(c3ccc(CO)cc3)C=C2C1=O (stereo unspecified) -3.28%
COc1ccc(C(O)C2=CCCC2=O)cc1 (stereo unspecified) -3.9%
COc1ccc2c(c1)O[C@@H](c1cccc(C(F)(F)F)c1)[C@H](OC(=O)NC1CCCC1)C2=O 0.0805%
C[C@@H]1CC[C@H]2C(=O)N3[C@@H](CC[C@@H](C)[C@@H]3c3ccc(Br)cc3)C(=O)N2[C@@H]1c1ccc(Br)cc1 3.45%
COc1cc2c(c(OC)c1)[C@H](C=Cc1ccccc1)[C@@H]([C@H](O)CO)OC2 1.23%
CC(C)=CCC12CC3[C@@H](O)C(C(=O)c4ccccc4)(C1=O)C(=O)C(CC=C(C)C)(C2=O)C3(C)C (stereo partly specified) -8.2%
C[C@H](NC(=O)N1CCc2nc(COc3ccccc3)c3c(c2C1)CO[C@@H](C)C3)c1ccccc1 2.79%
COC(=O)C1=C(C)N(Cc2ccccc2)C(=O)NC1c1cccc(F)c1 (stereo unspecified) -0.696%
C=CC[C@@H]1C=C(C(=O)OC)N(C(=O)C(F)(F)F)[C@@H](c2ccccc2Br)[C@@H]1C -3.42%
CCOC(=O)C1=CN(CCC=C(C)C)C(=O)NC1c1ccccc1 (stereo unspecified) -0.013%
COC(=O)CCCC1=CC2=C(c3ccccc3)C(=O)C(C)(OC(=O)C3CCCC3)C(=O)C2=CN1c1ccccc1 (stereo unspecified) -1.85%
C=CCCCN1C(=O)NC(c2ccccc2)C(C(=O)OC)=C1C (stereo unspecified) -0.805%
CCCCCCCC1=CC2=C(Cl)C(=O)C(C)(OC(C)=O)C(=O)C2=CO1 (stereo unspecified) 3.31%
C=CC[C@@]1(c2ccc(Br)cc2OC)Oc2ccccc2-c2nccnc21 -1.18%
CCCCCCCc1cc2c(cn1)C(=O)C(C)(OC(C)=O)C(O)=C2Cl (stereo unspecified) -1.11%
COc1ccc2c(c1)C(=O)[C@H](OC(=O)N[C@H]1CCCc3ccccc31)[C@@H](c1ccc(OC)c(Br)c1)O2 -2.46%
COCC=CC1=CC2=CC(=O)C(C)(OC(=O)c3cnc4ccccc4n3)C(=O)C2=CN1Cc1ccc(OC)cc1 (stereo unspecified) -0.223%
COC(=O)N[C@H](CC(C)=O)c1ccc2c(c1)OCO2 -2.07%
COc1ccc(CN2C=C3C(=O)C(C)(OC(=O)C4CCCC4)C(=O)C=C3C=C2c2ccsc2)cc1 (stereo unspecified) 5.22%
COC(=O)N[C@@H](C=Cc1ccccc1)C[N+](=O)[O-] -0.543%
COC(=O)[C@H]1[C@H](CCc2ccccc2)NC(=O)N(Cc2ccccc2)[C@H]1C -2.55%
COC(=O)CC=C[C@@H](C)[C@H](NC(=O)OCC(Cl)(Cl)Cl)c1ccc2ccccc2c1 0.482%
